# High-throughput results as filed in PubChem.
# Compounds with a hit are over-represented: about 3.5% of the library has one in this group of screens.
# GPR151 activ = activates the human receptor GPR151 | activation, % at 11.2 µM | 650,000 tested, 1% active | PathHunter beta-arrestin GPR151 cells, luminescence | AID 1508602; in the data active means activation above about 4.9%;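 further: 0% = median of compound wells and 100% = cells with positive control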
# TEAD-YAP inh = TEAD-YAP interaction inhibition. 640,000 tested, 1.4% active. inhibition, % at 9.12 µM. AID 1259422. HEK-TIYL cells, TEAD-Gal4/YAP UAS-luciferase luminescence; in the data active means inhibition above about 32%;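 further: 0% = median of test compound wells and 100% = reference inhibitor wells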
# MITF inh = inhibitors of human MITF. inhibition, % at 2.6 µM. AID 1259374. 650,000 tested, 0.91% active. AlphaScreen MITF homodimerization, bead proximity signal. O75030; in the data active means inhibition above about 50%;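 further: 0% = vehicle wells with protein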
# Target sequence (O75030 whole entry, looked up): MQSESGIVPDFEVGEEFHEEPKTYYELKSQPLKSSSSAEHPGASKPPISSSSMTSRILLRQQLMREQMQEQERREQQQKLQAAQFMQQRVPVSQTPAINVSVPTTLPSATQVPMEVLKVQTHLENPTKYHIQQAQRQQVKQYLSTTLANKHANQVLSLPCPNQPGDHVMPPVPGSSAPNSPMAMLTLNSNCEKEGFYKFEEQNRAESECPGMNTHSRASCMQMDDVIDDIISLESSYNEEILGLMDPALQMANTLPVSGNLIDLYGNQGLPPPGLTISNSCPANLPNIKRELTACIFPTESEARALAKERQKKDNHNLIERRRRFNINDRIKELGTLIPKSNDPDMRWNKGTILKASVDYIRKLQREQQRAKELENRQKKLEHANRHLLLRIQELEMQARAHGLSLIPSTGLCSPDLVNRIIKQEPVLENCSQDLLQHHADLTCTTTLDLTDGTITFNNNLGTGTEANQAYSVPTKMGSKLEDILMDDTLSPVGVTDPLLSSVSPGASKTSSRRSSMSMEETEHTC
# FBW7 act = human FBW7 E3 ligase activation, primary screen; Q969H0; AlphaScreen FBW7–phospho-cyclin E peptide binding, activator screen; normalized activity (activation), % at 26.1 µM; 650,000 tested, 0.13% active; AID 1259310; in the data active means normalized activity above about 1.9%;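 further: purified mutant Fbw7 with reduced substrate affinity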
# MITF confirm = human MITF inhibition, confirmation; shares compounds with MITF inh; AlphaScreen MITF homodimerization, biotin/His-MITF beads; inhibition, % at 2.6 µM; 4,700 tested, 16% active; AID 1259372;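 active means inhibition above a cutoff derived from the DMSO control wells, cut at about 28% in these data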;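 further: 0% = MITF dimer wells with DMSO only; inhibitors lower the bead chemiluminescence by keeping MITF from dimerizing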
# AlphaScreen DR = optically interferes with AlphaScreen signal in dose response. shares compounds with MITF inh. AlphaScreen optical interference counterscreen, cell-free. IC50, µM. 480 tested, 6% active. AID 1259373; call rule not given here
# AS interf ctr = counter-screen: compounds optically interfering with AlphaScreen; LysRS AlphaScreen counterscreen, signal interference, triplicate; shares compounds with MITF inh; 4,700 tested, 7.6% active; AID 1259376; inhibition, % at 2.6 µM;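 active means inhibition above a cutoff derived from the DMSO control wells, cut at about 30% in these data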
# Starred values were filed as active, the others as inactive; nt = no result shown.
SMILES,GPR151 activ,TEAD-YAP inh,MITF inh,FBW7 act,MITF confirm,AS interf ctr,others
CC(C)[C@@H]1NC(=O)[C@H]2CN(C(=O)NCc3ccccc3)CCN2C1=O,-1,11,81*,0,70*,-8,AlphaScreen DR=>6.5
Cc1cc(C)n2nc(N)c(N)c2n1,0,-13,62*,0,29*,1,AlphaScreen DR=>12
CN1CCN(CC(=O)c2c(-c3ccccc3)n(C)c3ccccc23)CC1,0,-11,57*,0,-7,4,
O=C(Nc1ccc(C(=O)Nc2ccc(C(=O)Nc3ccc(S(=O)(=O)O)c4cc(S(=O)(=O)O)cc(S(=O)(=O)O)c34)cc2)cc1)Nc1ccc(C(=O)Nc2ccc(C(=O)Nc3ccc(S(=O)(=O)O)c4cc(S(=O)(=O)O)cc(S(=O)(=O)O)c34)cc2)cc1,1,nt,71*,0,67*,7,AlphaScreen DR=>6.5
COc1ccc(-n2ncc3c(N4CCN(c5ccccc5)CC4)ncnc32)cc1,-1,-1,-9,0,nt,nt,
COC(=O)C1=CN(Cc2ccc(OC)c(OC)c2)C=C(C(=O)OC)C1c1ccc(F)cc1,0,-21,-4,0,nt,nt,
CCOCCOC(=O)COc1ccc2c(=O)c(-c3ccc(Cl)cc3)coc2c1,1,8,9,1,nt,nt,
C=CCNC(=O)C(=O)NCCC(C)C,-2,-8,9,0,nt,nt,
Fc1ccc(CNc2nccn3c(-c4cccc5cccnc45)cnc23)cc1,1,9,-21,0,nt,nt,
Brc1cccc(OCCCn2ccnc2)c1,0,4,65*,0,3,0,
O=C(N=Nc1c(O)[nH]c2ccccc12)C(=O)Nc1ccc(C(=O)O)cc1,-1,-1,1,0,nt,nt,
O=C(O)CCCNC(=O)/C=C/c1ccco1,1,3,62*,0,59*,3,AlphaScreen DR=>6.5
CCOc1ccccc1CN1CCCC(C(=O)N2CCCCCC2)C1 (configuration not stated),-1,27,70*,0,16,18,
CC(=O)Nc1ccc(CNC2CCN(Cc3ccccc3)CC2)cc1,-1,11,79*,0,2,3,
CCC(=O)OCCN1C(=O)c2cccc3c(N4CCOCC4)ccc(c23)C1=O,-1,-3,-12,0,nt,nt,
Cc1cc(C)nc(NS(=O)(=O)c2ccc(N3C(=O)C=CC3=O)cc2)n1,1,-4,61*,-1,37*,5,AlphaScreen DR=>6.5
COCCNCCOCCOc1cc(C)cc(C(C)C)c1,-1,1,53*,0,5,6,
C/C(CC(=O)Nc1ccc(F)cc1F)=N\NC(=O)COc1ccc(Br)cc1,1,-11,-16,0,nt,nt,
COc1cc(OC)cc(C(=O)N(C)CCc2ccccn2)c1,0,-2,71*,0,7,4,
CCOc1ccccc1/C=C1\N=C(c2ccc(OC)cc2Cl)OC1=O,-1,-6,-24,0,nt,nt,
CCc1ccccc1-n1c(C)c(C)n2c3c(=O)n(CC(N)=O)c(=O)n(C)c3nc12,0,-3,-5,1,nt,nt,
C=CCc1cc(C)ccc1OCCN1CCN(C)CC1,-1,-11,57*,0,6,2,
COc1cccc(C(=O)N2CCN(Cc3ccncc3)CC2)c1,-1,-3,68*,0,15,17,
COCCNC(=O)CCCCn1c(=S)[nH]c2c([nH]c3ccc(OC)cc32)c1=O,-1,4,52*,1,-8,41*,
O=C(O)/C=C/c1ccc([N+](=O)[O-])o1,-1,4,60*,0,64*,7,AlphaScreen DR=>11
SMILES,GPR151 activ,TEAD-YAP inh,MITF inh,FBW7 act,MITF confirm,AS interf ctr,others
CCOc1ccc(OCCCCN2CCN(C)CC2)cc1,2,-7,86*,0,7,7,
Cc1noc(CNC(=O)c2cnc3ccccc3n2)n1,1,-1,14,0,nt,nt,
CCCCOc1ccc(C(=O)Oc2coc(CSc3nncn3C)cc2=O)cc1,1,-4,-17,0,nt,nt,
CCOC(=O)c1c(NC(=O)CN2CCN(C)CC2)sc2c1CC(C)(C)NC2(C)C,1,6,53*,0,-2,1,
Cc1c(CN2CCN(C3CCN(C(C)C)CC3)C(CCO)C2)cnn1C (configuration not stated),0,0,84*,0,-3,-9,
CC(=O)NCc1ccc(-c2csc(N)n2)cc1,2,13,-5,0,nt,nt,
O=C(c1ccco1)N1CCN(Cc2ccccc2F)CC1,2,-2,61*,0,10,12,
O=C(NCCN1CCCCC1)/C(=C/c1ccco1)NC(=O)c1ccccc1,-1,8,11,0,nt,nt,
Cc1ccc(C(=O)CSc2nncn2C)cc1,-2,-13,6,0,nt,nt,
CCCN(CCC)S(=O)(=O)c1ccc(C(=O)Nc2nc3ccc4nc(SC)sc4c3s2)cc1,2,-2,-6,0,nt,nt,
O=C1N[C@@H](CC2CCCCC2)C(=O)N2CCN(C(=O)NCc3ccccc3)C[C@H]12,1,3,77*,0,68*,-9,AlphaScreen DR=>6.5
N#Cc1c(NC(=O)c2cc3ccccc3oc2=O)sc2c1CCCCCC2,0,7,38,0,nt,nt,
COc1ccc(C(=O)N/N=C/c2ccc(O)c(OC)c2)cc1,-1,-26,0,0,nt,nt,
CCOc1cc(C(Nc2cccnc2)c2ccc3cccnc3c2O)ccc1O (configuration not stated),2,-2,5,0,nt,nt,
CSc1ccccc1NC(=O)NC1(C(F)(F)F)Oc2cc(Cl)c(Cl)cc2O1,-2,-8,-1,0,nt,nt,
CCOc1cccc(OCCCCN2CCN(C)CC2)c1,-2,2,71*,0,13,14,
CCc1ccc(NC(=O)CC(C)S(=O)(=O)c2ccc3c(c2)SCC(=O)N3)cc1 (configuration not stated),-2,-2,-3,0,nt,nt,
Nc1ccc2oc(-c3cccc(Br)c3)nc2c1,1,-42,9,0,nt,nt,
C[C@H]1NC(=O)[C@H]2CN(C(=O)NCc3ccccc3)CCN2C1=O,5,16,81*,1,65*,-5,AlphaScreen DR=>6.5
NC(=O)c1ccc(-c2csc3ccccc23)s1,1,-5,11,0,nt,nt,
COc1ccc(NC(=O)CNC(=O)Cn2cnc3ccccc3c2=O)cc1Cl,0,0,8,0,nt,nt,
CSc1ccc(CN2CCN(S(=O)(=O)c3ccccc3[N+](=O)[O-])CC2)cc1,-2,-1,57*,0,10,17,
Cc1ccc(NC(=O)CN2CCC(C(=O)NCc3cccs3)CC2)cc1,0,1,114*,0,-4,-4,
